{"source": "PubChem BioAssay (Tox21)", "note": "The source made the active and inactive calls. Entries that show only a call come without a potency. Calls follow the shape of the full dose curve. Bridge positions count the residues as written; N and C are the ends. Square brackets hold non-standard residues; d marks the D form. Peptide text beside a SMILES is read from it. hArg = N=C(N)NCCCC[C@H](N)C(=O)O; Mpa = O=C(O)CCS"}
{"target": "Muscarinic acetylcholine receptor M1 (Homo sapiens) (UniProt P11229)", "sequence (P11229 whole entry, looked up)": "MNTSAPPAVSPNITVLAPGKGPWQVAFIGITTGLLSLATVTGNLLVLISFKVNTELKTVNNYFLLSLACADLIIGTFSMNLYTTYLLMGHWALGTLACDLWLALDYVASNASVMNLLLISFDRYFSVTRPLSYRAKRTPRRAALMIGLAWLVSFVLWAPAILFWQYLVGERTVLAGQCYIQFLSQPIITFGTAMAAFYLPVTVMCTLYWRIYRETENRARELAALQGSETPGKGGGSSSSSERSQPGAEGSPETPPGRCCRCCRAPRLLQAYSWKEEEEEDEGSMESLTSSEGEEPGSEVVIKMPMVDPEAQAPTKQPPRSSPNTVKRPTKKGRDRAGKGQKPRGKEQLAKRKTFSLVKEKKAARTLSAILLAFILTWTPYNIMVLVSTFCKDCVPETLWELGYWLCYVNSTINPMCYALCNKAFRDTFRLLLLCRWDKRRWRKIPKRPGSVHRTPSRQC", "experiment": "Cholinergic receptor muscarinic 1 (CHRM1) small molecule agonists, cell-based qHTS assay (AID 1963589); also: nearly all actives have a fitted effect of over 35% in size", "settings": "CHRM1-CHO cells, agonist mode, calcium flux fluorescence; series mostly up to 76.8 µM", "description": "National Center for Advancing Translational Sciences [NCATS]\nDivision of Preclinical Innovation [DPI]\nU.S. Environmental Protection Agency [EPA]\nNational Institutes of Environmental Health Sciences [NIEHS]\nNational Toxicology Program [NTP]\nU.S. Food and Drug Administration [FDA]\nThe CHRM1 is a muscarinic receptor. This receptor plays a crucial role in learning and memory processes and has long been identified as a promising therapeutic target for the improvement of cognitive decline in Alzheimer's disease (AD). The CHRM1-CHO cell line stably expressing human muscarinic acetylcholine receptor M1 (CHRM1) can be used for screening agonists and antagonists of interactions between CHRM1 and its ligands. The CHRM1-CHO Calcium Flux Assay is a homogeneous fluorescence-based assay for detecting the intracellular calcium level using FDSS kinetic plate reader system.\nCHRM1-CHO cells were dispensed at 1000 cells/3uL/well in 1536-well black-clear bottom plates using a Multidrop Dispenser. After the assay plates were incubated at a 37 C/5% CO2 incubator for 18 h, 3 uL of Dye Loading Buffer was transferred to the assay plate by a Flying Reagent Dispenser. The assay plates were incubated at 37 C for 1h. For agonist mode, 23 nL of compounds dissolved in DMSO, positive controls or DMSO only was transferred to the assay plate by a pin tool. […] Each test compound was measured at 15 concentrations in three independent runs."}
{"compound": "COC(=O)C(C)Oc1ccc(Oc2ccc(Cl)cc2Cl)cc1", "note": "(stereo not given)", "Potency": "inactive"}
{"compound": "CC(C)(c1ccc(O)c(-c2ccccc2)c1)c1ccc(O)c(-c2ccccc2)c1", "Potency": "inactive"}
{"compound": "O=C(NC(=O)c1c(F)cccc1F)Nc1cc(Cl)c(F)c(Cl)c1F", "Potency": "inactive"}
{"compound": "CCCCCCCCCC[N+](C)(C)CCCCCCCCCC", "Potency": "inactive"}
{"compound": "CC(=O)C(Cl)C(=O)N(C)C", "note": "(stereo not given)", "Potency": "inactive"}
{"compound": "CC(=O)CN(CC(C)=O)N=O", "Potency": "inactive"}
{"compound": "CC(=O)c1cc(C(C)(C)C)cc2c1CCC2(C)C", "Potency": "inactive"}
{"compound": "CC(C)(C)c1cc([N+](=O)[O-])cc([N+](=O)[O-])c1O", "Potency": "inactive"}
{"compound": "ClCBr", "Potency": "inactive"}
{"compound": "C#C[C@]1(O)CC[C@H]2[C@@H]3CCC4=CC(=O)CCC4=C3C=C[C@@]21CC", "Potency": "inactive"}
{"compound": "CCC[CH2][Sn]([CH2]CCC)([O]C(C)=O)[O]C(C)=O", "Potency": "inactive"}
{"compound": "O=C(O)c1cccc(Cl)c1", "Potency": "inactive"}
{"compound": "CN1CCc2cc(Cl)c(O)cc2[C@H]2c3ccccc3CC[C@@H]21", "Potency": "inactive"}
{"compound": "CC(C)[C@]12CC(=O)[C@H](C)[C@H]1C2", "Potency": "inactive"}
{"compound": "Fc1ccc(C(OCCN2CCN(CCCc3ccccc3)CC2)c2ccc(F)cc2)cc1", "Potency": "inactive"}
{"compound": "CCS(=O)(=O)CCSP(=O)(OC)OC", "Potency": "inactive"}
{"compound": "CCC(C)(C)c1cc(-n2nc3ccccc3n2)c(O)c(C(C)(C)CC)c1", "Potency": "inactive"}
{"compound": "CC(C)=CC1C(C(=O)OC(C#N)c2cccc(Oc3ccccc3)c2)C1(C)C", "note": "(stereo not given)", "Potency": "inactive"}
{"compound": "N#CC(C#N)=C(C#N)C#N", "Potency": "inactive"}
{"compound": "CCOP(=O)(O)C(N)=O", "Potency": "inactive"}
{"compound": "COC(N)=O", "Potency": "inactive"}
{"compound": "CCCC[P+](CC)(CCCC)CCCC", "note": "(tested in a mixture with another compound)", "Potency": "inactive"}
{"compound": "NC(=O)[C@@H]1CSSCCC(=O)N[C@@H](CCCCN=C(N)N)C(=O)NCC(=O)N[C@@H](CC(=O)O)C(=O)N[C@@H](Cc2c[nH]c3ccccc23)C(=O)N2CCC[C@H]2C(=O)N1", "note": "([Mpa][hArg]GDWPC-NH2; disulfide 1-7)", "Potency": "inactive"}
{"compound": "Clc1cccc(SC2CCNCC2)n1", "Potency": "inactive"}
{"compound": "NP(N)(=O)NC(=O)c1ccc(F)cc1", "Potency": "inactive"}
{"compound": "O=C(Cl)c1ccc(Cl)cc1", "Potency": "inactive"}
{"compound": "CN(C1CCCCC1)C1CCCCC1", "Potency": "inactive"}
{"compound": "Cc1ccc(C)c2ccccc12", "Potency": "inactive"}
{"compound": "COc1ccc(OC)c(C=O)c1", "Potency": "inactive"}
{"compound": "CC(C)[C@H](C(=O)OC(C#N)c1cccc(Oc2ccccc2)c1)c1ccc(OC(F)F)cc1", "note": "(stereo not given in full)", "Potency": "inactive"}
{"compound": "Cn1[nH]nnc1=S", "Potency": "inactive"}
{"compound": "CNP(=O)(OC)Oc1ccc(C(C)(C)C)cc1Cl", "note": "(stereo not given)", "Potency": "inactive"}
{"compound": "CC(=O)[O-].CC(=O)[O-].CC(=O)[O-].[Sb+3]", "activation": "-0.154% [at 2.72 µM] (inactive)"}
{"compound": "CCCCCCCCCCCCCN1CC(C)OC(C)C1", "note": "(stereo not given)", "Potency": "inactive"}
{"compound": "O=C(O)COc1ccc(Cl)cc1", "Potency": "inactive"}
{"compound": "S=C(SSC(=S)N1CCCCC1)N1CCCCC1", "Potency": "inactive"}
{"compound": "CC(C)(C)c1cc(O)ccc1O", "Potency": "inactive"}
{"compound": "CC1(c2ccc(Oc3ccccc3)cc2)OC(=O)N(Nc2ccccc2)C1=O", "note": "(stereo not given)", "Potency": "inactive"}
{"compound": "CN1C(=O)C(O)N=C(c2ccccc2)c2cc(Cl)ccc21", "note": "(stereo not given)", "Potency": "inactive"}
{"compound": "CCOP(=S)(OCC)SCSP(=S)(OCC)OCC", "Potency": "inactive"}
